Laboratory results from PubChem BioAssay (NCATS).
Where “and” joins values, the source holds several entries; their conditions need not be identical. Equal values may be shown once. Results filed as inconclusive are left out. A call without a number means that no potency is given here. A structure can be active in one record and inactive in another. Calls of active or inactive are those of the source. Unless noted, calls come from the whole dose curve.

Legend:
[1] = biological target: Androgen receptor (Homo sapiens) (UniProt P10275); assay: qHTS assay for small molecule agonists of androgen receptor signaling (AID 588515; active = well fitted curve in the direction sought with a large enough effect in the signal ratio, with a control signal flat; the % refers to the signal ratio); conditions: AR-UAS-bla HEK293, beta-lactamase ratio, agonist 16 h; stronger effect = higher value
Androgen receptor (Homo sapiens), sequence (P10275 whole entry, looked up): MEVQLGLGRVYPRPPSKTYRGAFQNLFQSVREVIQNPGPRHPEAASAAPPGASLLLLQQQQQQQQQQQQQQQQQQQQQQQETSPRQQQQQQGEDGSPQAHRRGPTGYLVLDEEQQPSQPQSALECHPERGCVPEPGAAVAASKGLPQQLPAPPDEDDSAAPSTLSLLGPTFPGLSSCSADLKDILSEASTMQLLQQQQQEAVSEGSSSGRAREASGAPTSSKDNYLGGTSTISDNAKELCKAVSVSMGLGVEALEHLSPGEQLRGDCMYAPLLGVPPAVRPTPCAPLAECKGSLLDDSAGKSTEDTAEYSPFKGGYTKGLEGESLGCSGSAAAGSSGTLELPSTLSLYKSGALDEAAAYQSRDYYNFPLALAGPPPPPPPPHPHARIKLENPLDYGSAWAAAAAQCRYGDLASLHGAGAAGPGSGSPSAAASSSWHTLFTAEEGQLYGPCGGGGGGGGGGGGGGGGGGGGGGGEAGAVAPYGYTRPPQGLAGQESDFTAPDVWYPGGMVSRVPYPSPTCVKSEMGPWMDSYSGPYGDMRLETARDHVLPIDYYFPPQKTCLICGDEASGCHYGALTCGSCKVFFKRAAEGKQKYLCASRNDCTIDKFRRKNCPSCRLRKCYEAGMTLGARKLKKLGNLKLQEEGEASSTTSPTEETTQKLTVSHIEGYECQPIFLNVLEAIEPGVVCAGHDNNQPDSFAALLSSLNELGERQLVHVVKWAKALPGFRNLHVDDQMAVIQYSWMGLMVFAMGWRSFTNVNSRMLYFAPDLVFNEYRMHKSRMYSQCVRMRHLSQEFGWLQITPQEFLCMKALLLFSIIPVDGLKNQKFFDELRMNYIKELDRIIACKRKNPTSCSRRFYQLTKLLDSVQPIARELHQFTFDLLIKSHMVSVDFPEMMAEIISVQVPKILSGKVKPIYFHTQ
In short: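 EC50 and efficacy came from Hill fits of titrations (up to 92 uM) normalized to 30 nM R1881 as 100% and DMSO as 0%. Compound exposure was 16 h at 37 C on AR-UAS-bla HEK293 cells, with a 405/460/530 nm CCF4 fluorescence read.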

[2] = biological target: Androgen receptor (Homo sapiens) (UniProt P10275); assay: qHTS assay for small molecule antagonists of androgen receptor signaling (AID 588516; active = well fitted curve in the direction sought with a large enough effect in the signal ratio, with a control signal flat, not every such curve was filed as active; the % refers to the signal ratio); conditions: AR-UAS-bla HEK293, beta-lactamase ratio, antagonist mode, 16 h; series mostly up to 76.8 µM
In short: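 Antagonist mode: inhibition of R1881-stimulated (10 nM final) bla reporter in GeneBLAzer AR HEK 293 cells, 16 h at 37C, compounds titrated. IC50 and efficacy from Hill-equation fits of 405/460–530 nm FRET ratios.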

[3] = biological target: Bile acid receptor (Homo sapiens) (UniProt Q96RI1); assay: qHTS assay for small molecule agonists of farnesoid X receptor signaling (AID 588527); conditions: HEK293T FXR-UAS-bla, beta-lactamase ratio, 16 h; activation: stronger effect = higher value
Bile acid receptor (Homo sapiens), sequence (Q96RI1 whole entry, looked up): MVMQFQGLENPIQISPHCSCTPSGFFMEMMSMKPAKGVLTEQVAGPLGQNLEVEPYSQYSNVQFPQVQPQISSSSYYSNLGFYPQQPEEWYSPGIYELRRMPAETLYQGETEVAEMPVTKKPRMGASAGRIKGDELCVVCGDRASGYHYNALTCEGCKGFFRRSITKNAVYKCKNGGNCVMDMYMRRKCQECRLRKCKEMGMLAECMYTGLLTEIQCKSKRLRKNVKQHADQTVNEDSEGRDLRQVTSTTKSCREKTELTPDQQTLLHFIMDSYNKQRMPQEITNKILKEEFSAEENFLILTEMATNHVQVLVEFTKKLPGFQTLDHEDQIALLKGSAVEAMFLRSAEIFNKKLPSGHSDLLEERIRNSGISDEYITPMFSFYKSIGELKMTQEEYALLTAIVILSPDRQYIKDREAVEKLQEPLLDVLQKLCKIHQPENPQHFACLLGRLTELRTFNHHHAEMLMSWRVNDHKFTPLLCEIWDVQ
In short: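 FXR-UAS-bla HEK293T cells (10% dialyzed FBS) preincubated 5-7 h at 37 C, then compounds at up to 92 uM for 16 h at 37 C. CCF4 beta-lactamase read-out after 2 h RT. Normalized to chenodeoxycholic acid (100 uM) and DMSO; Hill fit gave EC50 and efficacy.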

[4] = biological target: Peroxisome proliferator-activated receptor delta (Homo sapiens) (UniProt Q03181); assay: qHTS assay for small molecule antagonists of peroxisome proliferator-activated receptor delta signaling (AID 588535; active = well fitted inhibition curve with a large enough effect in the signal ratio, with a control signal flat, not every such curve was filed as active; the % refers to the signal ratio); conditions: HEK293T PPARd-UAS-bla, beta-lactamase FRET ratio, 18 h; series mostly up to 76.7 µM
Peroxisome proliferator-activated receptor delta (Homo sapiens), sequence (Q03181 whole entry, looked up): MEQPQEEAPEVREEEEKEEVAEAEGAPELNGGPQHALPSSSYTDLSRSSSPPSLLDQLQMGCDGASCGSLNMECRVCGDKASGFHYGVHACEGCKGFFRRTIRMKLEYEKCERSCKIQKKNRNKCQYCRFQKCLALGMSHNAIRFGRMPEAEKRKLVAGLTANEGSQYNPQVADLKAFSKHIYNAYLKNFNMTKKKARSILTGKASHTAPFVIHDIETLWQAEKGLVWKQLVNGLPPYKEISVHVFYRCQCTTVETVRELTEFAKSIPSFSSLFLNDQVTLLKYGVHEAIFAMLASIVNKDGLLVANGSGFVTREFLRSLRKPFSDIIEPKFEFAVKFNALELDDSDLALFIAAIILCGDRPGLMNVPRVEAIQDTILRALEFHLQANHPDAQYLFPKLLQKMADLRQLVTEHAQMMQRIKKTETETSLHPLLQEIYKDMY
In short: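 Reporter: UAS-bla under PPAR-delta response element, HEK293T host. Medium: 2% charcoal/dextran FBS. Dosing: titration, 18 hrs, 37 C. Detection: CCF4, 2 hrs RT, 405 ex/460 and 530 em.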

[5] = biological target: Peroxisome proliferator-activated receptor gamma (Homo sapiens) (UniProt P37231); assay: qHTS assay for small molecule agonists of peroxisome proliferator-activated receptor gamma signaling (AID 588536; active = well fitted curve in the direction sought with a large enough effect in the signal ratio, with a control signal flat, not every such curve was filed as active; the % refers to the signal ratio); conditions: HEK293 PPARg-UAS-bla, beta-lactamase ratio, 16 h; series mostly up to 76.7 µM
Peroxisome proliferator-activated receptor gamma (Homo sapiens), sequence (P37231 whole entry, looked up): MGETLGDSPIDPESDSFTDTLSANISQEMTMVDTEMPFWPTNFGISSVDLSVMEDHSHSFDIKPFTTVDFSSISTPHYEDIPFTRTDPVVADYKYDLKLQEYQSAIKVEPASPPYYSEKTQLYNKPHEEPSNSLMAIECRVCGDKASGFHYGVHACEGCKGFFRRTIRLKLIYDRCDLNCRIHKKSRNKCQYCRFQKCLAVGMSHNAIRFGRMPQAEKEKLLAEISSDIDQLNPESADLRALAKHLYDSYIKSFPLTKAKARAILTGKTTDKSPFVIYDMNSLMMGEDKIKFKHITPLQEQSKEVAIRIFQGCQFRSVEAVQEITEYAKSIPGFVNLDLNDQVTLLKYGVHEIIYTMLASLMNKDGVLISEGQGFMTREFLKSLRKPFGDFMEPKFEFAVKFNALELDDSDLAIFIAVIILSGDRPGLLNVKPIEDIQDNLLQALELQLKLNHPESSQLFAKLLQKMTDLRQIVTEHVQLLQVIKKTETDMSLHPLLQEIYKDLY
In short: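 GeneBLAzer PPAR-gamma-UAS-bla HEK293 cells in 1% charcoal/dextran-treated FBS medium were treated 16 h at 37 C with compounds. Beta-lactamase activity was read by CCF4 ratio (460/530 nm). Response was normalized to 2 uM rosiglitazone (100%) and DMSO, then Hill-fitted for EC50 and efficacy.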

[6] = biological target: Peroxisome proliferator-activated receptor gamma (Homo sapiens) (UniProt P37231); assay: qHTS assay for small molecule antagonists of peroxisome proliferator-activated receptor gamma signaling (AID 588537; active = well fitted inhibition curve with a large enough effect in the signal ratio, with a control signal flat, not every such curve was filed as active; the % refers to the signal ratio; note: potency is the fitted concentration of half-maximal effect); conditions: HEK293 PPARg-UAS-bla, beta-lactamase ratio, antagonist mode; series mostly up to 76.8 µM
In short: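 We seeded GeneBLAzer HEK293 reporter cells at 3000 per well, allowed 6-6.5 h attachment at 37 C, then co-treated with test compound titrations and 50 nM rosiglitazone overnight (16 h). Inhibition was quantified from 460/530 nm emission ratios.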

[7] = qHTS assay for small molecule agonists of the antioxidant response element (ARE) signaling pathway (AID 651741; active = well fitted activation curve with a large enough effect in the signal ratio; the % refers to the signal ratio; note: potency is the fitted concentration of half-maximal effect); conditions: HepG2 ARE-bla reporter, beta-lactamase FRET ratio, 16 h; series mostly up to 96 µM
In short: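 Compounds in DMSO are pinned onto HepG2 ARE-bla cells (2,000/well) that were preincubated 5 h; plates stay 16 h at 37 C, then beta-lactamase activity is detected with LiveBLAzer B/G substrate by fluorescence.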

[8] = qHTS assay for small molecule activators of the human pregnane X receptor (PXR) signaling pathway (AID 720659; call rule not given here); conditions: DPX-2 HepG2 CYP3A4-luciferase, 24 h; series mostly up to 92.3 µM
[9] = biological target: Estrogen receptor (Homo sapiens) (UniProt P03372); assay: qHTS assay for small molecule agonists of estrogen receptor alpha signaling (AID 588514); conditions: ER-alpha-UAS-bla HEK293, beta-lactamase ratio, 18 h; series mostly up to 76.8 µM; note: nearly all actives have a fitted effect of over 70% in size
Estrogen receptor (Homo sapiens), sequence (P03372 whole entry, looked up): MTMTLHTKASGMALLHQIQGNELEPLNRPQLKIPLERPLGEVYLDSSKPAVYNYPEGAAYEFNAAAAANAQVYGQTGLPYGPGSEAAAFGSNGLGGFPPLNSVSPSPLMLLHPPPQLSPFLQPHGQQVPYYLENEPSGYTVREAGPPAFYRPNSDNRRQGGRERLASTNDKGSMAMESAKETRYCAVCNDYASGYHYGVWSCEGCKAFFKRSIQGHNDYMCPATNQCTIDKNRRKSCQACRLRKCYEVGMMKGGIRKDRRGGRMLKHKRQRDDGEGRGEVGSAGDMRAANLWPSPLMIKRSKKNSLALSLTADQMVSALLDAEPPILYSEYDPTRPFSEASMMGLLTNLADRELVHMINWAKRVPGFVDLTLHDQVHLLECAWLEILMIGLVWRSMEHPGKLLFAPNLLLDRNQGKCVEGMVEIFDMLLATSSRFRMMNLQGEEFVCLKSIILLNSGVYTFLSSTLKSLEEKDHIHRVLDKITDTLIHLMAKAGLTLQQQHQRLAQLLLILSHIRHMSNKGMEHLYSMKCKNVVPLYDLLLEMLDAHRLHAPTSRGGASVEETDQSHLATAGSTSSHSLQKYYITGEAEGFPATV
In short: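 ER-alpha-UAS-bla GripTite HEK293 cells, 5000/well in 2% charcoal/dextran-stripped FBS medium, treated with compound titrations 18 h at 37 C. CCF4 beta-lactamase read by fluorescence after 2 h RT; normalised to 20 nM 17-beta-estradiol (100%) and DMSO (0%), Hill fit for EC50 and efficacy.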

[10] = qHTS assay for small molecule agonists of retinoid X receptor alpha signaling (AID 588544); conditions: HEK293T RXRa-UAS-bla, beta-lactamase reporter, 18 h; 530 nm emission
[11] = biological target: Bile acid receptor (Homo sapiens) (UniProt Q96RI1); assay: qHTS assay for small molecule antagonists of farnesoid X receptor signaling (AID 588526); conditions: HEK293T FXR-UAS-bla, beta-lactamase ratio, antagonist mode; series mostly up to 76.7 µM
In short: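 Concentration-response titrations were fitted to the Hill equation for half-maximal inhibition and maximal response, with data normalised to 50 uM chenodeoxycholic acid and DMSO control wells. Cells: FXR-UAS-bla HEK293T, dialyzed FBS.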

[12] = biological target: Tumor necrosis factor (Homo sapiens) (UniProt P01375); assay: qHTS assay to identify small molecules that stimulate Tumor Necrosis Factor-alpha (TNF-alpha) secretion (AID 651757; active = well fitted curve in the direction sought with a large enough effect in the signal ratio; the % refers to the signal ratio; note: potency is the fitted concentration of half-maximal effect); conditions: Human cells, HTRF 665/615 ratio; series mostly up to 92.2 µM
Tumor necrosis factor (Homo sapiens), sequence (P01375 whole entry, looked up): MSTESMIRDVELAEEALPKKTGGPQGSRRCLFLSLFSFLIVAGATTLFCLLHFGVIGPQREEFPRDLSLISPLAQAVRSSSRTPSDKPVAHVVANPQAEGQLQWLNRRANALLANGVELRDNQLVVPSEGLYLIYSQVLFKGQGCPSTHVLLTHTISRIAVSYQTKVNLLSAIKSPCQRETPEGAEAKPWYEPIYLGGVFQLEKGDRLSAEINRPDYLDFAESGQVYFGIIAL
In short: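 THP-1 cells (3000/well) exposed to compounds 17 hrs at 37 C. Secreted TNF-alpha detected by HTRF with cryptate- and XL665-labeled anti-TNF-alpha antibodies after 3 hr at room temperature.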

[13] = qHTS assay for small molecule disruptors of the mitochondrial membrane potential - 1 hr assay (AID 651754); conditions: series mostly up to 92.2 µM; note: potency is the fitted concentration of half-maximal effect; nearly all actives have a fitted effect of over 35% in size
In short: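 HepG2 cells, attached overnight, were exposed to compound for 1 hr at 37C, then stained 30 min with a potentiometric dye. Ratio of red aggregate (590nm) to green monomer (535nm) fluorescence reports membrane potential; collapse shifts signal toward green.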

SMILES: CCC[CH2][Sn](=[O])[CH2]CCC
- activation [1]: 0.348% (inactive)
- Potency [2]: inactive
- activation [3]: -6.54% (inactive)
- Potency [4]: inactive
- Potency [5]: inactive
- Potency [6]: inactive
- Potency [7]: inactive
- outcome [8]: inactive

SMILES: Cc1cc(Cl)ccc1O[C@H](C)C(=O)O
- Potency [9]: inactive
- Potency [6]: inactive
- max response [10]: -13.3%
- outcome [8]: inactive

SMILES: Cc1[nH]c(=O)n(C(C)(C)C)c(=O)c1Cl
- activation [1]: 0.796% (inactive)
- Potency [2]: inactive
- Potency [11]: inactive
- Potency [5]: inactive
- Potency [6]: inactive
- max response [10]: -0.982%
- outcome [8]: inactive

SMILES: CC(C)[C@@H](Nc1ccc(C(F)(F)F)cc1Cl)C(=O)OC(C#N)c1cccc(Oc2ccccc2)c1 (stereo not given in full)
- Potency [9]: inactive

SMILES: CCCN(CCOc1c(Cl)cc(Cl)cc1Cl)C(=O)n1ccnc1
- Potency [11]: inactive
- activation [3]: 4.58% (inactive)
- Potency [4]: inactive
- Potency [5]: inactive
- Potency [6]: 44.7 µM (active) and inactive
- Potency [7]: 30.6 µM (active) and 48.6 µM (active)

SMILES: N#Cc1cc(I)c(O)c(I)c1
- activation [1]: 6.03% (inactive)
- Potency [2]: inactive
- Potency [4]: inactive
- max response [10]: 19.3%
- Potency [7]: 30.6 µM (active)
- outcome [8]: inactive

SMILES: O=C(O)c1c(Cl)ccc2cc(Cl)cnc12
- Potency [11]: inactive
- activation [3]: 0.431% (inactive)
- Potency [4]: inactive
- Potency [5]: inactive
- Potency [6]: inactive
- max response [10]: -15.1%
- Potency [7]: inactive
- outcome [8]: inactive

SMILES: c1ccc2c(c1)c1cccc3ccc4cccc2c4c31
- activation [1]: 7.55% (inactive)
- activation [3]: -3.29% (inactive) and 7.3% (inactive)
- Potency [7]: 6.86 µM (active)
- Potency [12]: 29.8 µM (active)

SMILES: Cc1nc(N(C)C)nc(OC(=O)N(C)C)c1C
- Potency [11]: inactive
- activation [3]: 2.16% (inactive)
- Potency [4]: inactive
- Potency [5]: inactive
- Potency [6]: inactive
- max response [10]: 0.351%
- Potency [7]: inactive
- outcome [8]: inactive

SMILES: CCOc1cc(C(C)(C)C)ccc1C1COC(c2c(F)cccc2F)=N1 (stereo not given)
- activation [1]: -19.9% (inactive)
- Potency [4]: inactive
- Potency [7]: 12.2 µM (active)

SMILES: CCN(CC)C(=O)SCc1ccc(Cl)cc1
- Potency [11]: inactive
- activation [3]: 5.41% (inactive)
- Potency [5]: inactive
- Potency [6]: inactive
- max response [10]: 0.303%

SMILES: Clc1ccc(-c2cc(Cl)c(Cl)cc2Cl)cc1Cl
- activation [1]: -4.76% (inactive)
- activation [3]: 4.78% (inactive)
- Potency [5]: inactive
- Potency [6]: inactive
- outcome [8]: inactive

SMILES: C[N+]1(C)CCCCC1
- activation [1]: 4.04% (inactive)
- Potency [2]: inactive
- Potency [4]: inactive
- Potency [5]: inactive
- Potency [6]: inactive
- max response [10]: -8.78%
- outcome [8]: inactive

SMILES: CCOP(=S)(OCC)SC(CCl)N1C(=O)c2ccccc2C1=O (stereo not given)
- activation [1]: -16.4% (inactive)
- Potency [2]: inactive
- Potency [4]: inactive
- Potency [7]: 27.3 µM (active)

SMILES: CC(O)CN(CC(C)O)CC(C)O (stereo not given)
- Potency [11]: inactive
- activation [3]: 0.256% (inactive)
- Potency [7]: 54.5 µM (active)
- outcome [8]: inactive

SMILES: CCCOCC(=Nc1ccc(Cl)cc1C(F)(F)F)n1ccnc1
- Potency [11]: inactive
- activation [3]: -0.0346% (inactive)
- Potency [4]: inactive
- max response [10]: -2.58%
- Potency [7]: 19.3 µM (active)

SMILES: COC(=O)c1c(C(F)F)nc(C(F)(F)F)c(C2=NCCS2)c1CC(C)C
- activation [1]: -1.74% (inactive)
- Potency [2]: inactive
- Potency [5]: inactive

SMILES: c1ccc2c(c1)[nH]c1ccccc12
- activation [1]: 0.372% (inactive)
- Potency [13]: 59.6 µM (active)
